This is an account of results in PubChem BioAssay AID720597 (Broad Institute, 2013).

SMILES strings stand for the structures. Potency and affinity values are given separately. Active and inactive are the calls of the source.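 The calls were made as follows: active = fitted half-maximal dose no more than twice the top valid tested dose, for compounds that lower signal; inconclusive = fit invalid, or curve flat with activity between -70 and -30; inactive = potency past limit, curve flat within ±30, or signal increasing.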

Sequence of NAD-dependent protein deacylase sirtuin-5, mitochondrial (Homo sapiens) (Q9NXA8 whole entry, looked up): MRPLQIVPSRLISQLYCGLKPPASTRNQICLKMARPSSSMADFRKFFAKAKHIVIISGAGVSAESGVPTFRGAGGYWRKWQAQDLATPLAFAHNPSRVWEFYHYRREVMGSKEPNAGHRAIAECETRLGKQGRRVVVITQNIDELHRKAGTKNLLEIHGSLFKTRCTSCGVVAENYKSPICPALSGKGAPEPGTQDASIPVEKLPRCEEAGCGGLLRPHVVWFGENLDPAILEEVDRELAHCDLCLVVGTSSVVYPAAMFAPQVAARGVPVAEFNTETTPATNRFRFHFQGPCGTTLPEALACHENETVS

The test concerns the target NAD-dependent protein deacylase sirtuin-5, mitochondrial (Homo sapiens) (UniProt Q9NXA8). As to the kind of experiment: SIRT5 deacylase inhibitors, dose response, biochemical, fluorescence imaging, cherry-pick, set 6 (AID 720597).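 Also: lower AMC signal can also come from blocking the trypsin step.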 As to conditions: Purified SirT5, succinyl-peptide-AMC/trypsin fluorescence; series mostly up to 15 µM.
With `C[C@H](CO)N1C[C@H](C)[C@@H](CN(C)C(=O)Cc2ccccc2)OCc2ccccc2-c2c(n(C)c3ccccc23)C1=O`, the molecule was called inactive.

With `C[C@@H]1CN([C@@H](C)CO)C(=O)c2cc(C#CCN(C)C)cnc2O[C@@H]1CN(C)Cc1ccncc1`, the molecule was classed as inactive.

`COc1cccc(NC(=O)N(C)C[C@H]2Oc3ncc(C4=CCCCC4)cc3C(=O)N([C@H](C)CO)C[C@@H]2C)c1`: the result was inactive.

Turning to `CC(C)(C)NC(=O)CSc1nnc(-c2ccco2)n1-c1ccccc1`, the outcome was inactive.

Regarding `CC(C)CC#Cc1ccc2c(c1)O[C@@H](CN(C)C(=O)C1CCCCC1)[C@@H](C)CN([C@H](C)CO)S2(=O)=O`, the molecule was called inactive.

As for `CC(C)CC#Cc1ccc2c(c1)O[C@@H](CN(C)C(=O)Nc1ccccc1F)[C@@H](C)CN([C@@H](C)CO)S2(=O)=O`, the call was inactive.

`COc1ccccc1S(=O)(=O)N(C)C[C@H]1Oc2cc(C#CCC3CCCC3)ccc2S(=O)(=O)N([C@@H](C)CO)C[C@@H]1C`: the molecule was called inactive.

Regarding `C[C@@H]1CN([C@@H](C)CO)C(=O)c2cc(NC(=O)Cc3cn(C)c4ccccc34)ccc2O[C@H]1CN(C)Cc1ccc(Cl)c(Cl)c1`, the molecule was classed as inactive.

Turning to `C[C@H]1CN([C@@H](C)CO)C(=O)c2cc(C#CCC3CCCC3)cnc2O[C@H]1CN(C)C(=O)c1cnccn1`, the molecule was classed as inactive.

For the molecule `COc1ccc(S(=O)(=O)Nc2ccc3c(c2)C(=O)N([C@H](C)CO)C[C@@H](C)[C@@H](CN(C)Cc2ccc(Oc4ccccc4)cc2)O3)cc1`, the result was inactive.

As for `C[C@@H]1CN([C@@H](C)CO)C(=O)c2cccc(NS(=O)(=O)c3ccc(F)cc3)c2O[C@H]1CN(C)C(=O)Nc1ccccc1`, the outcome was inactive.

For the molecule `C[C@H](CO)N1C[C@H](C)[C@@H](CN(C)CC2CCCCC2)Oc2c(NC(=O)CCCCCC(=O)Nc3ccccc3N)cccc2C1=O`, the result was inactive.

For `CCCNC(=O)N(C)C[C@@H]1Oc2ncc(Br)cc2C(=O)N([C@H](C)CO)C[C@@H]1C`, the result was inactive.

With `COc1cccc(S(=O)(=O)N(C)C[C@H]2Oc3cc(C4=CCCC4)ccc3S(=O)(=O)N([C@@H](C)CO)C[C@H]2C)c1`, the result was inactive.

In the case of `CCCC#Cc1ccc2c(c1)O[C@@H](CN(C)CC1CCOCC1)[C@H](C)CN([C@H](C)CO)S2(=O)=O`, the molecule was called inactive.

On to `C[C@H](CO)N1C[C@H](C)[C@H](CN(C)Cc2ccc(Oc3ccccc3)cc2)Oc2ccc(NC(=O)CCCCCC(=O)Nc3ccccc3N)cc2CC1=O`, for which the result was inactive.

For the molecule `C[C@@H]1CN([C@@H](C)CO)S(=O)(=O)c2ccc(C#Cc3ccc(F)cc3)cc2O[C@H]1CN(C)C(=O)NC1CCCCC1`, the call was inactive.

Turning to `CC(C)NC(=O)N1CCCCN2[C@H](C1)[C@@H](c1ccc(C#CC3CC3)cc1)[C@@H]2CO`, the molecule was called inactive.

In the case of `C[C@H]1CN([C@@H](C)CO)S(=O)(=O)c2ccc(C#CC3CC3)cc2O[C@@H]1CN(C)Cc1ccccc1F`, the molecule was classed as inactive.

For the molecule `Cc1ccc(S(=O)(=O)N(C)C[C@H]2OCCCC[C@H](C)Oc3ccc(NS(=O)(=O)c4ccccc4)cc3C(=O)N([C@@H](C)CO)C[C@@H]2C)cc1`, the molecule was called inactive.

As to `C[C@H](CO)N1C[C@H](C)[C@H](CN(C)Cc2ccc(-c3ccccc3)cc2)Oc2cc(C#C[C@@H](C)O)ccc2S1(=O)=O`, the result was inactive.

With `C[C@@H]1CN([C@@H](C)CO)C(=O)Cc2cc(NC(=O)Nc3ccccc3)ccc2O[C@H]1CN(C)S(=O)(=O)c1ccc(F)cc1`, the molecule was called inactive.

Take `CO[C@@H]1CN(C)C(=O)c2ccc(NS(C)(=O)=O)cc2OC[C@@H](C)N(Cc2nccs2)C[C@H]1C`: the result was inactive.

For the molecule `Cc1ccc(S(=O)(=O)N(C)C[C@@H]2OCCCC[C@H](C)Oc3ccc(NS(=O)(=O)c4ccc(F)cc4)cc3C(=O)N([C@@H](C)CO)C[C@H]2C)cc1`, the molecule was classed as inactive.

Regarding `O=C(C[C@H]1C[C@@H]2c3cc(NC(=O)C4CCC4)ccc3O[C@@H]2[C@@H](CO)O1)NCc1ccc(-c2ccccc2)cc1`, the outcome was inactive.

As to `Cc1ccc(S(=O)(=O)Nc2ccc3c(c2)C(=O)N([C@H](C)CO)C[C@H](C)[C@@H](CN(C)Cc2ccc(C(F)(F)F)cc2)OCCCC[C@H](C)O3)cc1`, the molecule was classed as inactive.

As for `C[C@H]1CCCCO[C@H](CN(C)S(=O)(=O)c2ccc(Cl)cc2)[C@@H](C)CN([C@@H](C)CO)C(=O)c2cc(NS(=O)(=O)c3ccc(F)cc3)ccc2O1`, the molecule was classed as inactive.

On to `Cc1noc(C)c1S(=O)(=O)Nc1ccc2c(c1)C(=O)N([C@H](C)CO)C[C@@H](C)[C@@H](CN(C)Cc1ccc(C(F)(F)F)cc1)OCCCC[C@@H](C)O2`, for which the molecule was classed as inactive.

Turning to `COCC(=O)N1C[C@@H](C)[C@@H](OC)CN(C)C(=O)c2cc(NC(=O)c3cc(C)on3)ccc2OC[C@H]1C`, the call was inactive.

Consider `O=C(Nc1cc(F)ccc1F)N1CCCCN2[C@H](CO)[C@H](c3ccc(-c4ccccc4)cc3)[C@H]2C1`, for which the call was inactive.

As for `C[C@@H]1CCCCO[C@@H](CN(C)Cc2ccc(Cl)c(Cl)c2)[C@@H](C)CN([C@H](C)CO)C(=O)c2cc(NC(=O)CCCCCC(=O)Nc3ccccc3N)ccc2O1`, the result was inactive.

In the case of `Cc1ccccc1-c1ccc([C@H]2[C@H](CO)N3CCCCN(S(=O)(=O)c4ccc(F)cc4)C[C@@H]23)cc1`, the molecule was called inactive.

Regarding `C[C@@H]1CN([C@@H](C)CO)C(=O)Cc2cc(NS(=O)(=O)c3ccc(Cl)cc3)ccc2O[C@H]1CN(C)Cc1ccc(Oc2ccccc2)cc1`, the molecule was called inactive.

Turning to `C[C@@H]1CN([C@@H](C)CO)C(=O)c2cc(C#CC3CCCCC3)cnc2O[C@H]1CN(C)S(=O)(=O)c1cccc(F)c1`, the molecule was called inactive.

On to `COc1ccc(S(=O)(=O)Nc2ccc3c(c2)C(=O)N([C@H](C)CO)C[C@@H](C)[C@@H](CN(C)Cc2ccc(C(F)(F)F)cc2)OCCCC[C@@H](C)O3)cc1`, for which the result was inactive.

Consider `Cc1noc(C)c1NC(=O)Nc1cccc2c1O[C@@H](CN(C)Cc1ccc(Oc3ccccc3)cc1)[C@@H](C)CN([C@H](C)CO)C2=O`, for which the molecule was called inactive.

Take `COc1cccc(NC(=O)N2CC(=O)N3[C@H](C2)[C@@H](c2ccc(C#CCC4CCCC4)cc2)[C@@H]3CO)c1`: the call was inactive.

For the molecule `COc1ccccc1-c1ccc2c(c1)O[C@@H](CN(C)S(=O)(=O)c1ccc(F)cc1)[C@@H](C)CN([C@@H](C)CO)S2(=O)=O`, the molecule was classed as inactive.

For `COc1ccc(S(=O)(=O)N(C)C[C@H]2OCCCC[C@@H](C)Oc3ccc(NS(=O)(=O)c4ccc(C)cc4)cc3C(=O)N([C@@H](C)CO)C[C@@H]2C)cc1`, the molecule was classed as inactive.

In the case of `C[C@@H]1CN([C@@H](C)CO)S(=O)(=O)c2ccc(C#Cc3ccccc3)cc2O[C@H]1CN(C)C(=O)C1CC1`, the result was inactive.
